AC50 and outcome data for ten compounds are collected here from PubChem BioAssay (EPA / NIEHS).

Results filed as inconclusive are left out. Calls of active or inactive are those of the source. How the source made its calls: active means hit-call score of the fitted dose curve at least 0.9, where 1 is the maximum; inconclusive means response in the unintended direction; inactive means score below 0.9.

human Dopamine Transporter (DAT), SLC6A3 (gene 6531), sequence (Q01959 whole entry, looked up): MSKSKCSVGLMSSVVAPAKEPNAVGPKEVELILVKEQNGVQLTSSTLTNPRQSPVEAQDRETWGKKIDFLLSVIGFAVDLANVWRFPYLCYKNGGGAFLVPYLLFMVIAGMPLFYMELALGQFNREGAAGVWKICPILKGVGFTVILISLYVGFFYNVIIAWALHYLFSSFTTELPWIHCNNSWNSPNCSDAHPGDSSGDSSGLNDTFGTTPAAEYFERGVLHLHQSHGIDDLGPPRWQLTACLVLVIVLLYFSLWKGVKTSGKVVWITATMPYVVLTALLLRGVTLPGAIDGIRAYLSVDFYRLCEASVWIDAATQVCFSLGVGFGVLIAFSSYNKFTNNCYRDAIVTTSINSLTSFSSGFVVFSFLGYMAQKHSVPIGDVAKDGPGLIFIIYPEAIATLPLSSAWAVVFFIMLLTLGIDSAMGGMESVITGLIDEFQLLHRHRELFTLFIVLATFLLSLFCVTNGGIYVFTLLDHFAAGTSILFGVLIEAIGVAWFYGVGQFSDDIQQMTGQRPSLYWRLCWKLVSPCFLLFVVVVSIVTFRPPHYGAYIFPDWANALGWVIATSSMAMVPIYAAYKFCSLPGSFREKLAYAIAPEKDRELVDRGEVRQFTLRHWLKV

One experiment has as its target human Dopamine Transporter (DAT), SLC6A3 (gene 6531) (UniProt Q01959). Kind of experiment: NVS_TR_hDAT: NovaScreen (NVS) Transporter Assay for human Dopamine Transporter (DAT) (AID 2283374).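 Further: activity means loss of bound radioligand signal relative to DMSO.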 The procedure:
NVS_TR_hDAT is a biochemical, single-readout assay that uses extracted gene-proteins in a cell-free assay. Measurements were taken 1 hour after chemical dosing in a 96-well plate.NVS_TR_hDAT is one of one assay component(s) measured or calculated from the NVS_TR_hDAT assay. It is designed to make measurements of radioligand binding, a form of binding reporter, as detected with scintillation counting signals by Filter-based radiodetection technology.Data from the assay component NVS_TR_hDAT was analyzed into 1 assay endpoint. This assay endpoint, NVS_TR_hDAT, was analyzed in the positive analysis fitting direction relative to DMSO as the negative control and baseline of activity. Using a type of binding reporter, loss-of-signal activity can be used to understand changes in the binding as they relate to the gene SLC6A3. Furthermore, this assay endpoint can be referred to as a primary readout, because the performed assay has only produced 1 assay endpoint. To generalize the intended target to other relatable targets, this assay endpoint is annotated to the transporter intended target family, where the subfamily is neurotransmitter transporter.
Binding assays used specific radioligands (tritiated, iodinated) with non-radioactive competitive displacement ligands in agonist or antagonist protocols (as indicated) and various reference compounds and inhibitors to titrate specific binding to receptors and transporters. Most enzyme assays (CYPs, kinases, phosphatases, proteases, HDACs) used recombinant protein and specific substrates (fluorescence mostly, some colorimetric and radioactive) and inhibitors, followed by a biochemical separation of substrate and product. All assays for the biochemical HTS were initially run in duplicate at a single concentration (10 uM for CYP450 assays and 25 uM for all others). […] Each assay was run with positive and negative controls, and concurrent controls on every plate. The follow-up (secondary) screen tested active chemical-pairs in concentration series, as well as a few additional assays not tested in the primary screen, some selected negative inactives, and several cases re-run in the concentration series for confirmatory purposes.
With `CCCCCCCCCCCCCCCC[N+](C)(C)Cc1ccccc1`, the concentration at half-maximal activity (AC50) (as a rule, the concentration giving half of the maximal activity seen) was 1.89 µM (active).
On the same count and under the same terms, to `Nc1ccc(Oc2cccc(Oc3ccc(N)cc3)c2)cc1` belongs 1.02 µM (active).
In the case of `CCN(CC)c1ccc2c(C)cc(=O)oc2c1`, the AC50 was 20.2 µM (active).
Take `Oc1ccc(Nc2ccccc2)cc1`: the AC50 is 6.97 µM (active).
For the compound `CCCCNc1ccccc1`, the call was inactive.

The target in a further experiment is rat Serotonin Transporter (SERT), Slc6a4 (gene 25553) (UniProt P31652). Kind of experiment: NVS_TR_rSERT: NovaScreen (NVS) Transporter Assay for rat Serotonin Transporter (SERT) (AID 2283375). In outline: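 Filtration-based radiodetection quantified loss of specific radioligand binding in rat forebrain membranes after 1 hour of chemical exposure, relative to DMSO. Chemicals were first tested in duplicate at 25 uM.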
rat Serotonin Transporter (SERT), Slc6a4 (gene 25553), sequence (P31652 whole entry, looked up): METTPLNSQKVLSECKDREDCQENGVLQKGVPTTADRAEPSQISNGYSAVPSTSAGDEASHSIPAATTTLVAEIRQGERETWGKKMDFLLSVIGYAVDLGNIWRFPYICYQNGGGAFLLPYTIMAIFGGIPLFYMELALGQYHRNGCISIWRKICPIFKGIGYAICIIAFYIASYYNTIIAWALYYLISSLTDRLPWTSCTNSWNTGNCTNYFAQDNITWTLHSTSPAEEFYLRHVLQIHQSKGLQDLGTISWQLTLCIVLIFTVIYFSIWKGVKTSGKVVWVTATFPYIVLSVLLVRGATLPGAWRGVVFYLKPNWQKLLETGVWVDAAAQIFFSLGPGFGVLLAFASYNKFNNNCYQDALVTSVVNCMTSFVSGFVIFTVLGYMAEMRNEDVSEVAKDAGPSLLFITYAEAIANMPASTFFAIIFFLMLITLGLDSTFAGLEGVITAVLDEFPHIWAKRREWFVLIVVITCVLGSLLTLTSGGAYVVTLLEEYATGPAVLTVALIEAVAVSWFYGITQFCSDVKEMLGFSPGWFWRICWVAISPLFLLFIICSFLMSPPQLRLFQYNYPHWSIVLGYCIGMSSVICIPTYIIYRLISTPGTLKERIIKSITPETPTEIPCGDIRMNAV
With `CCCCCCCCCCCCCCCC[N+](C)(C)Cc1ccccc1`, the call was inactive.
Regarding `C#C[C@]1(O)CC[C@H]2[C@@H]3CCc4cc(OC)ccc4[C@H]3CC[C@@]21C`, the AC50 is 19 µM (active).
On to `Cc1cccc(N(C)C)c1`, for which the outcome was inactive.

In a further experiment the target is human Norepinephrine Transporter (NET), SLC6A2 (gene 6530) (UniProt P23975). Kind of experiment: NVS_TR_hNET: NovaScreen (NVS) Transporter Assay for human Norepinephrine Transporter (NET) (AID 2283377).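 On AC50: displacement of radioligand from human NET seen as loss of scintillation signal.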 The method, boiled down: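 Cell-free radioligand binding using CHO-derived membrane protein expressing human NET, read by filter scintillation counting 1 h after dosing; loss of signal vs DMSO. Initial duplicate screen at 25 uM, actives retested in concentration series.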
human Norepinephrine Transporter (NET), SLC6A2 (gene 6530), sequence (P23975 whole entry, looked up): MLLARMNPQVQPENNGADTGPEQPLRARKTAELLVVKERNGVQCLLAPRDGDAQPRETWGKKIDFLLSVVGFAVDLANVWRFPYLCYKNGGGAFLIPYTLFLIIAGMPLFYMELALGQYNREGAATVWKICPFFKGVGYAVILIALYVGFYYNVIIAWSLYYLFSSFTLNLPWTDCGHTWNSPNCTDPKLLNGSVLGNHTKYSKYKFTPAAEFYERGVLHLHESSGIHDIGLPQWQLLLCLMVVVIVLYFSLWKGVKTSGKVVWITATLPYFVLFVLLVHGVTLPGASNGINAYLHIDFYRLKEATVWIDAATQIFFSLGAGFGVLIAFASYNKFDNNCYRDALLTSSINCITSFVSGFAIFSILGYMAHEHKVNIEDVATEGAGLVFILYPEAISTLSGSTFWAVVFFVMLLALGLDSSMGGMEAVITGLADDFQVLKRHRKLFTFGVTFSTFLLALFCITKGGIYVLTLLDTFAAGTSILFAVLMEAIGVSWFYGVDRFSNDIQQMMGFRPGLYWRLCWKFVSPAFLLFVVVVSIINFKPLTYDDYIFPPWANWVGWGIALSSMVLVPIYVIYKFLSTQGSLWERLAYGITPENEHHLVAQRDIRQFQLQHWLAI
In the case of `CC(C)c1ccccc1N`, the outcome was inactive.
For the compound `CCCCCCCCCCCCCCCC[N+](C)(C)Cc1ccccc1`, the AC50 is 2.45 µM (active).
Regarding `C#C[C@]1(O)CC[C@H]2[C@@H]3CCc4cc(OC)ccc4[C@H]3CC[C@@]21C`, the AC50 is 3.99 µM (active).
Consider `Nc1ccc(Oc2cccc(Oc3ccc(N)cc3)c2)cc1`, for which the result was inactive.
`O[Si](c1ccccc1)(c1ccccc1)c1ccccc1`: the concentration at half-maximal activity (AC50) was 25 µM (active).
With `CO[Si](OC)(c1ccccc1)c1ccccc1`, the outcome was inactive.
On to `CCN(CC)c1ccc2c(C)cc(=O)oc2c1`, for which the AC50 was 25 µM (active).
Regarding `Oc1ccc(Nc2ccccc2)cc1`, the AC50 was 11.9 µM (active).
